From PubChem BioAssay (Tox21)
Results filed as inconclusive are left out. The source made the active and inactive calls. Unless noted, the call rests on the fitted dose curve; in most records, active means well fitted curve in the direction sought with a large enough effect in the repeat runs; inconclusive means weak or mixed curves; inactive means no such curve, though single readings can be large; an effect the other way counts as inactive or inconclusive.

Assays:
[1] = qHTS assay to identify small molecule antagonists of the thyroid receptor (TR) signaling pathway - cell viability counter screen (AID 743064); further: nearly all actives have a fitted effect of over 50% in size
Method in brief: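 Rat GH3 pituitary tumor cells stably expressing two TR response elements driving luciferase were plated, rested 4 h, then dosed with library compounds and T3 (1 nM final). After 23.5 h at 37 °C, CellTiter-Fluor was added for 30 min and fluorescence recorded.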

[2] = qHTS assay to identify small molecule antagonists of the thyroid receptor (TR) signaling pathway (AID 743065); further: series mostly up to about 70 µM; nearly all actives have a fitted effect of over 55% in size
Method in brief: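 GH3.TRE-Luc rat pituitary cells (two TREs driving luciferase) were dosed with compound, then stimulated with 1 nM T3 (final) for 23.5 h at 37 C. ONE-Glo luminescence was the read-out, with CellTiter-Fluor fluorescence as the cytotoxicity counter-screen.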

[3] = tested on: thyroid hormone receptor (rat, GH3 cells); assay: qHTS assay to identify small molecule agonists of the thyroid receptor (TR) signaling pathway (AID 743066; calls by dose curve)
[4] = qHTS assay to identify small molecule antagonists of the estrogen receptor alpha (ER-alpha) signaling pathway - cell viability counter screen (AID 743074; calls by dose curve; further: nearly all actives have a fitted effect of over 45% in size)
[5] = qHTS assay to identify small molecule antagonists of the estrogen receptor alpha (ER-alpha) signaling pathway using the BG1 cell line - cell viability counter screen (AID 743081);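 further: compound given together with 17beta-estradiol as the ER stimulus; series mostly up to about 70 µM; nearly all actives have a fitted effect of over 45% in size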
[6] = target: Aromatase (Homo sapiens) (UniProt P11511); assay: qHTS assay to identify aromatase inhibitors (AID 743083); further: series mostly up to about 70 µM; nearly all actives have a fitted effect of over 55% in size
[7] = qHTS assay to identify aromatase inhibitors - cell viability counter screen (AID 743084);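 further: cells stimulated with testosterone during compound exposure; nearly all actives have a fitted effect of over 55% in size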
[8] = target: Aryl hydrocarbon receptor (Homo sapiens) (UniProt P35869); assay: qHTS assay to identify small molecule that activate the aryl hydrocarbon receptor (AhR) signaling pathway (AID 743085);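 further: HG2L7.5c1 human HepG2 liver cells with stably integrated DRE-driven firefly reporter; series mostly up to about 70 µM; nearly all actives have a fitted effect of over 15% in size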
Method in brief: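 Compounds were tested in HepG2 hepatocellular carcinoma cells harbouring a stably integrated luciferase gene under control of 20 DREs. Increased reporter signal after 24 h treatment at 37C was taken as AhR activation.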

[9] = qHTS assay to identify small molecule that activate the aryl hydrocarbon receptor (AhR) signaling pathway - cell viability counter screen (AID 743086);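 further: HepG2 liver cells carrying the AhR DRE luciferase reporter; series mostly up to about 70 µM; nearly all actives have a fitted effect of over 45% in size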
Method in brief: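 HepG2-AhR-luc (HG2L7.5c1) cells, 4000/well, treated 24 h at 37 C with compound; viability measured as CellTiter-Fluor fluorescence after 30 min in the same wells as the luciferase read.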

[10] = target: Peroxisome proliferator-activated receptor gamma (Homo sapiens) (UniProt P37231); assay: qHTS assay to identify small molecule agonists of the peroxisome proliferator-activated receptor gamma (PPARg) signaling pathway (AID 743094; active means well fitted activation curve with a large enough effect in the signal ratio in the repeat runs, not every such curve was filed as active; the % refers to the signal ratio)
Method in brief: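 Fluorescence-based beta-lactamase readout in HEK293H PPARg UAS-bla cells after 17 h compound exposure (37C) and 1 h B/G FRET substrate incubation at room temperature.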

[11] = target: Peroxisome proliferator-activated receptor gamma (Homo sapiens) (UniProt P37231); assay: qHTS assay to identify small molecule antagonists of the peroxisome proliferator-activated receptor gamma (PPARg) signaling pathway (AID 743191; calls by dose curve; further: series mostly up to about 63 µM; nearly all actives have a fitted effect of over 30% in size)
Method in brief: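 GeneBLAzer PPARg UAS-bla HEK293H cells, 5 h post-plating, exposed to compounds 17 h at 37C. LiveBLAzer B/G FRET substrate added for 1 h at room temperature; beta-lactamase reporter read by fluorescence intensity.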

[12] = qHTS assay for small molecule agonists of the antioxidant response element (ARE) signaling pathway - cell viability counter screen (AID 743203; calls by dose curve; further: nearly all actives have a fitted effect of over 55% in size)
Method in brief: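 Parallel cytotoxicity read-out for the ARE-bla screen: HepG2 reporter cells, 16 hrs with compounds, then CellTiter-Glo luminescence.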

[13] = qHTS assay for small molecule activators of the heat shock response signaling pathway - cell viability counter screen (AID 743209); further: nearly all actives have a fitted effect of over 50% in size
Method in brief: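 To flag cytotoxic compounds, HSE-bla HeLa cells plated at 1500 cells/well were dosed for 5 h at 37 C, followed by the reporter FRET read and then CellTiter-Glo, with luminescence recorded 30 min after reagent addition.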

[14] = qHTS assay for small molecule activators of the heat shock response signaling pathway (AID 743210; active means well fitted activation curve with a large enough effect in the signal ratio in the repeat runs, with a control signal flat, not every such curve was filed as active; the % refers to the signal ratio;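 further: HeLa cells with beta-lactamase reporter driven by heat shock elements; series mostly up to about 63 µM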)
Method in brief: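 Following overnight attachment, HSE-bla HeLa cells received test compounds for 5 h at 37 C; beta-lactamase activity was then detected via FRET substrate fluorescence.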

[15] = qHTS assay for small molecule agonists of the antioxidant response element (ARE) signaling pathway (AID 743202; active means well fitted activation curve with a large enough effect in the signal ratio in the repeat runs, not every such curve was filed as active; the % refers to the signal ratio)
Method in brief: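 HepG2 ARE-bla cells; 16 h treatment at 37 C; FRET-based beta-lactamase fluorescence read after 2 h substrate incubation at room temperature.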

[16] = target: Estrogen receptor (Homo sapiens) (UniProt P03372); assay: qHTS assay to identify small molecule antagonists of the estrogen receptor alpha (ER-alpha) signaling pathway (AID 743069; active means well fitted curve in the direction sought with a large enough effect in the signal ratio in the repeat runs, not every such curve was filed as active; the % refers to the signal ratio)
Method in brief: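 In this cell-based reporter format, GripTite HEK293 cells harbouring ER-alpha-UAS-bla were grown overnight with 2% charcoal-stripped FBS, dosed with DMSO-dissolved compounds, then challenged with 17beta-estradiol. After 18 hr at 37C, beta-lactamase activity was detected by FRET fluorescence.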

[17] = target: Estrogen receptor (Homo sapiens) (UniProt P03372); assay: qHTS assay to identify small molecule agonists of the estrogen receptor alpha (ER-alpha) signaling pathway (AID 743075; calls by dose curve)
[18] = target: Estrogen receptor (Homo sapiens) (UniProt P03372); assay: qHTS assay to identify small molecule agonists of the estrogen receptor alpha (ER-alpha) signaling pathway using the BG1 cell line (AID 743079); further: nearly all actives have a fitted effect of over 20% in size
[19] = qHTS assay to identify small molecule antagonists of the estrogen receptor alpha (ER-alpha) signaling pathway using the BG1 cell line (AID 743080; calls by dose curve;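 further: BG1 cells stimulated with 17beta-estradiol alongside compound; series mostly up to about 70 µM; nearly all actives have a fitted effect of over 25% in size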)
Method in brief: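 Luciferase inhibition measured with ONE-Glo after 30 min at RT in BG1Luc4E2 cells given test compounds and 17beta-estradiol for 21.5 h at 37 C; CellTiter-Fluor viability read in the same wells beforehand.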

[20] = qHTS assay to identify small molecule antagonists of the peroxisome proliferator-activated receptor gamma (PPARg) signaling pathway - cell viability counter screen (AID 743194); further: nearly all actives have a fitted effect of over 55% in size
Method in brief: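 Cytotoxicity counter screen in PPARg-bla HEK293H cells, same wells as reporter assay. Compounds plus 50 nM rosiglitazone (final) for 17 h at 37 C, then viability read by CellTiter-Glo luminescence.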

Measured: Potency

Aryl hydrocarbon receptor (Homo sapiens), sequence (P35869 whole entry, looked up): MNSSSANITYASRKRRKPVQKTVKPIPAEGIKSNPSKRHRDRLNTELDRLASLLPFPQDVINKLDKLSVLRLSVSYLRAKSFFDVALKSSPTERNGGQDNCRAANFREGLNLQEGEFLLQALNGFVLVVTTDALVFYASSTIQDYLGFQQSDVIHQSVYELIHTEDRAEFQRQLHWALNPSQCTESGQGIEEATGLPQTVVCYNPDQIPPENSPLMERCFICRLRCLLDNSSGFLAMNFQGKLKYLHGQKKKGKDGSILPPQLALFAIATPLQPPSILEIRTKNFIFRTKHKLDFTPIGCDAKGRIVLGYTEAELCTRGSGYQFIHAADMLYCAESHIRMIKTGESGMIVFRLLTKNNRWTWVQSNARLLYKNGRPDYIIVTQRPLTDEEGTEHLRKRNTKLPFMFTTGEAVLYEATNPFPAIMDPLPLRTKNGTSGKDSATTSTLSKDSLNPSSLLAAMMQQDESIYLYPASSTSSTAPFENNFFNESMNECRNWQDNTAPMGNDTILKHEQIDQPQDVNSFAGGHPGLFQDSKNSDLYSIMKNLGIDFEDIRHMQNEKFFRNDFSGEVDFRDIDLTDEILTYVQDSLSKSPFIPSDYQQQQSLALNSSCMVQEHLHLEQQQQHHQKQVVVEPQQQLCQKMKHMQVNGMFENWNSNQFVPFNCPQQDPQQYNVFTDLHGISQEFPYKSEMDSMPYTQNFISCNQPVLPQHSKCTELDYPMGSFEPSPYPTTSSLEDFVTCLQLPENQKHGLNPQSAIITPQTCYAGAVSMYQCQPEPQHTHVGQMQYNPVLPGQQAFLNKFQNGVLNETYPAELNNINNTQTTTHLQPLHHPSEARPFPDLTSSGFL
Peroxisome proliferator-activated receptor gamma (Homo sapiens), sequence (P37231 whole entry, looked up): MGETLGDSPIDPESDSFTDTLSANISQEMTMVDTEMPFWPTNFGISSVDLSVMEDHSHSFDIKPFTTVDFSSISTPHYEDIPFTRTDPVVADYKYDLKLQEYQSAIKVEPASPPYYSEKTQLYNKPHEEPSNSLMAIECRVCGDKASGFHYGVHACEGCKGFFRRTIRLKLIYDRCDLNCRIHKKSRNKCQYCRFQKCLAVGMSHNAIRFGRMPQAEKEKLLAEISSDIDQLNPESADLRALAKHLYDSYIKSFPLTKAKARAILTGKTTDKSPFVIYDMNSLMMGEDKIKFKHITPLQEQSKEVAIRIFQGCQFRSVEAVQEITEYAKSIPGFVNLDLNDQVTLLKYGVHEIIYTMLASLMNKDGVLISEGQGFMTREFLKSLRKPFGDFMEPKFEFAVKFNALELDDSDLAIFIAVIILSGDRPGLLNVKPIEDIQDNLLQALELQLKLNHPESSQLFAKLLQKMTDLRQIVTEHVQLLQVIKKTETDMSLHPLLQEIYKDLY
Aromatase (Homo sapiens), sequence (P11511 whole entry, looked up): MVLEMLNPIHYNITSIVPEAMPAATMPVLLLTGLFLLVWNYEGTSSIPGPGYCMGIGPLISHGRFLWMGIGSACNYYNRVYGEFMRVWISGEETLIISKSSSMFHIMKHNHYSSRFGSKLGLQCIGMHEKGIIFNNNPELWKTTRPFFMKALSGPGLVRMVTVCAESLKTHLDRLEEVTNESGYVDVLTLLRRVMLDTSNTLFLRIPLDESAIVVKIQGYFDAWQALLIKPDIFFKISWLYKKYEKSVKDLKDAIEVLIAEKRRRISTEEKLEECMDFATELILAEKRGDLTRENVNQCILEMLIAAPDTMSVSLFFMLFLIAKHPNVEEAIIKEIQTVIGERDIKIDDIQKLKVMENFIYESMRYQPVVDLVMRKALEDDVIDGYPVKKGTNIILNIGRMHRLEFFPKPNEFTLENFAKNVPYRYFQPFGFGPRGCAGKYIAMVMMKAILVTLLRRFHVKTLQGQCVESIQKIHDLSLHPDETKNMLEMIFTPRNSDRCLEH
Estrogen receptor (Homo sapiens), sequence (P03372 whole entry, looked up): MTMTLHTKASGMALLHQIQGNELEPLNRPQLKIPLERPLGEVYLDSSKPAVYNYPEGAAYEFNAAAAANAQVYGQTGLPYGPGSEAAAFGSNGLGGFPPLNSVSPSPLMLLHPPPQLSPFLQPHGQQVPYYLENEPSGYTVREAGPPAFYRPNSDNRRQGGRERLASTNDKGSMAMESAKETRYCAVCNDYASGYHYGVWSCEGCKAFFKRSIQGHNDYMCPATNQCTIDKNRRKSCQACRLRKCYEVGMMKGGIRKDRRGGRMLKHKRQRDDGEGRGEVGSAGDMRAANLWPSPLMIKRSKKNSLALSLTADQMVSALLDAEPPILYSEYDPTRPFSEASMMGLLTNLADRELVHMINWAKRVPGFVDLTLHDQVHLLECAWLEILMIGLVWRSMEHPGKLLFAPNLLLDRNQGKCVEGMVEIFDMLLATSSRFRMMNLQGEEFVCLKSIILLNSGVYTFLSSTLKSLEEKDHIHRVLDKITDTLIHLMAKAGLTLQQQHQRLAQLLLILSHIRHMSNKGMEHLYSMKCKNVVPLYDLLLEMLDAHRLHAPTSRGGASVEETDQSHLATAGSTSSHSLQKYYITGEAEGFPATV

NC(=S)NNC(N)=S
inactive: [1] | [2] | [3] | [4] | [5] | [6] | [7] | [8] | [9] | [10] | [11] | [12] | [13] | [14]

CN/C(=C\[N+](=O)[O-])NCCSCc1csc(CN(C)C)n1
inactive: [1] | [2] | [3] | [4] | [5] | [6] | [7] | [9] | [10] | [11] | [15] | [12] | [13] | [14]

CCNc1ccccc1
inactive: [1] | [2] | [3] | [4] | [5] | [6] | [7] | [8] | [9] | [10] | [11] | [12] | [13] | [14]

O=C1CCCC1
inactive: [2] | [3] | [16] | [4] | [17] | [18] | [19] | [5] | [6] | [7] | [8] | [9] | [10] | [11] | [20] | [15] | [12] | [13] | [14]

COC(=O)c1cccnc1
inactive: [1] | [2] | [3] | [4] | [5] | [6] | [7] | [8] | [9] | [10] | [11] | [15] | [12] | [13] | [14]

COCCOC(=O)c1ccccc1C(=O)OCCOC
inactive: [1] | [2] | [3] | [4] | [5] | [6] | [7] | [8] | [9] | [10] | [11] | [20] | [12] | [13] | [14]

COc1cc(OC)c(C(=O)CCCN2CCCC2)c(OC)c1
inactive: [1] | [2] | [3] | [4] | [5] | [6] | [7] | [8] | [9] | [10] | [11] | [20] | [15] | [12] | [13] | [14]

CC(=O)OCc1ccco1
inactive: [2] | [3] | [16] | [4] | [17] | [18] | [19] | [5] | [6] | [7] | [8] | [9] | [10] | [11] | [20] | [15] | [12] | [13] | [14]

CC(C)CCCCCCCOC(=O)CCCCC(=O)OCCCCCCCC(C)C
inactive: [1] | [2] | [3] | [4] | [5] | [6] | [7] | [8] | [9] | [10] | [11] | [15] | [12] | [13] | [14]
